Experimental findings from PubChem BioAssay (Tox21) are described below.

Each structure is given as a SMILES string. Active and inactive are the calls of the source. The call rests on the fitted dose curve; in most records, active means well fitted cell-killing curve with a large enough effect in the repeat runs; inconclusive means weak or mixed curves, or effect the other way; inactive means flat fitted curve, though single readings scatter.
On the % scale 0 is the no-effect control and ±100 the full control effect.

The nature of this test: qHTS assay to identify small molecule HDAC inhibitors - cell viability counter screen (AID 1259365). Further: nearly all actives have a fitted effect of over 50% in size. As to conditions: HCT-116 viability, CellTiter-Glo ATP luminescence, 2 h; series mostly up to 92.4 µM; activity change, negative = cytotoxicity: at the top concentration. The text has this:
U.S. Tox21 Program National Center for Advancing Translational Sciences [NCATS] NIH Chemical Genomics Center [NCGC] U.S. Environmental Protection Agency [EPA] National Institutes of Environmental Health Sciences [NIEHS] National Toxicology Program [NTP] U.S. Food and Drug Administration [FDA] Tox21 Assay Overview: Histone deacetylases (HDACs) are a group of epigenetic enzymes that regulate gene expression by histone deacetylation. HDACs are capable of introducing epigenetic modifications and such aberrations contribute to the onset and progression of several human diseases, thus making HDACs a popular therapeutic target. For identifying endogenous class I/II HDAC inhibitors a homogenous, luminogenic HDAC I/II cell based assay was used to measure the relative activity of class I and II HDACs from cells. Wild type HCT-116 cells were used to screen Tox21 compound libraries for identifying class I/II HDAC inhibitors.
Tox21 Assay Protocol Summary: HCT-116 cells were dispensed at 1,500 per well in 5uL of culture medium into white solid bottom 1536-well plates (Greiner Bio-One, Monroe, NC) using a Multidrop Combi (Thermo Scientific, Waltham, MA) dispenser. The assay plates were incubated at 37 C and 5% CO2 for an overnight, and then 23nL of compounds dissolved in DMSO and positive control were transferred using a Pintool station (Wako, San Diego, CA). The assay plates were incubated at 37C and 5% CO2 for 2hr. After compound treatment, 4uL of CellTiter-Glo reagent (Promega Corporation, Madison, WI) was added to each well of the assay plates using Flying Reagent Dispenser (FRD, Aurora Discovery, San Diego, CA) and incubated the assay plates at room temperature for 30min. The luminescence signal was quantified using a ViewLux plate reader (Perkin Elmer, Shelton, CT).
Take `NC(N)=NC(N)=NCCc1ccccc1`: the result was inactive.

With `COC1=CC(=O)C[C@@H](C)[C@]12Oc1c(Cl)c(OC)cc(OC)c1C2=O`, the compound was called inactive.

On to `C[C@]12C[C@H](O)[C@H]3[C@@H](CCC4=CC(=O)CC[C@@]43C)[C@@H]1CC[C@@H]2C(=O)CO`, for which the compound was classed as inactive.

Turning to `Cc1cccc(Nc2cc(Cl)nc(SCC(=O)O)n2)c1C`, the compound was classed as inactive.

On to `O=C(O)Cc1cccc2ccccc12`, for which the result was inactive.

Take `CC(=O)OC/C=C(C)/C=C/C=C(C)/C=C/C1=C(C)CCCC1(C)C`: the call was inactive.

`C[C@]12C=CC(=O)C=C1CC[C@@H]1[C@@H]2C(=O)C[C@@]2(C)[C@H]1CC[C@]2(O)C(=O)CO`: the compound was classed as inactive.

On to `COc1cc(O)c(C(=O)c2ccccc2)cc1S(=O)(=O)O`, for which the result was inactive.

Turning to `NC(=O)N/N=C/c1ccc([N+](=O)[O-])o1`, the compound was called inactive.

Turning to `COC(=O)c1ccc(O)cc1`, the result was inactive.

Turning to `O=c1c(-c2ccc(O)cc2)coc2cc(O)cc(O)c12`, the “activity change, negative = cytotoxicity” value was 15.4% (inactive).

Turning to `CC1=NN(c2ccccc2)C(=O)C1`, the outcome was inactive.

On to `Cc1cccc(C)c1O`, for which the compound was classed as inactive.

On to `C=C(C)C(N)=O`, for which the result was inactive.

As for `OCCCc1ccccc1`, the call was inactive.

Take `CCN1CCCC1=O`: the call was inactive.

For the compound `CCCCCCCCCCCCCCCCCC(=O)OCC(O)CO` (stereo not given), the call was inactive.

With `CCOCCO`, the call was inactive.

Turning to `COCC(C)N` (stereo not given), the outcome was inactive.

In the case of `CCCCC/C(C=O)=C\c1ccccc1`, the call was inactive.

For `Cc1ccc(O)c(-n2nc3ccccc3n2)c1`, the call was inactive.

For `CN(C)Cc1cc(CN(C)C)c(O)c(CN(C)C)c1`, the call was inactive.

On to `CC(C)(C)CC(C)(C)c1ccc(O)c(-n2nc3ccccc3n2)c1`, for which the outcome was inactive.

Consider `C[C@]12CC[C@@H]3c4ccc(O)cc4CC[C@H]3[C@@H]1CCC2=O`, for which the compound was classed as inactive.

Regarding `C=CC(=O)NC(C)(C)CS(=O)(=O)O`, the outcome was inactive.

On to `CC1=C(/C=C/C(C)=C/C=C/C(C)=C/C(=O)O)C(C)(C)CCC1`, for which the result was inactive.

Regarding `Cc1c(N(C)C)c(=O)n(-c2ccccc2)n1C`, the compound was called inactive.

Regarding `O=c1cc[nH]c(=O)[nH]1`, the compound was called inactive.

Regarding `CCCCCCCC(=O)OCC(O)CO` (stereo not given), the call was inactive.

For `NCCNc1cccc2ccccc12`, the compound was called inactive.

With `CCCCOCCOCCOC(C)=O`, the outcome was inactive.

Turning to `O=C(O)CCCCC1CCSS1` (stereo not given), the outcome was inactive.

For the compound `CCc1cc(C(N)=S)ccn1`, the result was inactive.

As for `C/C=C/c1ccc(O)c(OC)c1`, the compound was classed as inactive.

Turning to `CO[C@H]1C=CO[C@@]2(C)Oc3c(C)c(O)c4c(O)c(c(/C=N/N5CCN(C)CC5)c(O)c4c3C2=O)NC(=O)/C(C)=C\C=C[C@H](C)[C@H](O)[C@@H](C)[C@@H](O)[C@@H](C)[C@H](OC(C)=O)[C@@H]1C`, the result was inactive.

Take `Cn1cnc2c1c(=O)[nH]c(=O)n2C`: the result was inactive.

`Cc1cnc(NC(=O)C2=C(O)c3ccccc3S(=O)(=O)N2C)s1`: the compound was called inactive.

As to `CC(=O)Oc1ccccc1C(=O)O`, the result was inactive.

Turning to `COc1ccccc1NC(=O)CC(C)=O`, the call was inactive.

For `CCCCOCCOCCSC#N`, the outcome was inactive.
